From PubChem BioAssay (NCI)
Where “and” joins values, the source holds several entries; their conditions need not be identical. Identical values can stand only once. This is part of a sample that, as a whole, favours compounds with a hit. Of some 79,000 tested, about 15% had one in any assay. A number with no mark means an inactive call. Calls of active or inactive are those of the source. No stated cut-off is given here; in the data, active means growth inhibition above about 70%; inactive means the rest.

Assay: NCI Yeast Anticancer Drug Screen. Data for the rad50 strain (AID 155);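 further: 0% = growth of vehicle-only cultures of the same strain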
Details: S. cerevisiae rad50 strain growth inhibition, stronger effect = higher value; at 50.0 µM unless noted
Experimental: Growth inhibition of yeast strains with defined genetic alterations is measured as a screen for potential anti-cancer activity. Selected strains with alterations in DNA damage repair or cell cycle control were exposed to compounds and growth inhibition was measured relative to vehicle treated controls. The strain used in this assay is rad50
For `N.N.O=P([O-])([O-])C1(P(=O)([O-])[O-])CCCCCN1.[Pt+2]`, the growth inhibition was 13.6%.
With `O=C1NC(=S)N/C1=C\c1ccc(Cl)cc1` the growth inhibition was -5.75%.
Work on `C=C1CC2C=CC1C2` (stereo not given) yielded a growth inhibition of 3.65%.
For `CN(C)c1ccc(C2NC(=S)NC3=C2CCCC3)cc1` (stereo not given), the growth inhibition was -15.1%.
`COc1cccc(C2SCC(=O)N2c2ccc(-n3c(-c4ccccc4)nc4ccccc4c3=O)cc2)c1OC` (stereo not given) gave a growth inhibition of 11.9%.
`CCOCc1cccc2ccccc12` showed a growth inhibition of -13.6%.
For `CC[C@H](CC[C@@H](C)[C@H]1CC[C@H]2[C@@H]3CC=C4C[C@@H](O)CC[C@]4(C)[C@H]3CC[C@]12C)C(C)C`, the growth inhibition was 26.8% and -6.4%.
With `CCN(CC)CCCC(C)NCC1C(O)CCC2CN3CCc4c([nH]c5ccccc45)C3CC21` (stereo not given) the growth inhibition was 23.8%.
Compound `COc1cc(N(Cc2ccc3nc(OC)c(OC)nc3c2)Cc2ccc3nc(OC)c(OC)nc3c2)cc(OC)c1OC` has a growth inhibition of -29.8%.
Work on `COC1OC(CI)C(O)C(O)C1O` (stereo not given) yielded a growth inhibition of -6.05%.
With `CN1CCC(O)CC1` the growth inhibition was 7.6%.
For `COc1cc(C2c3cc4c(c(OC)c3CC3COC(=O)[C@@H]32)OCO4)cc(OC)c1O` (stereo not given in full), the growth inhibition was 85.9% (active).
Compound `N#CC(NNC(=O)Cc1ccccc1)c1ccc(O)cc1` (stereo not given) has a growth inhibition of -18.1%.
With `CCOC(=O)/C(C)=C\C=C(\C)CCC=C(C)C` the growth inhibition was -8.8%.
`CCCCN1C(=O)NC(Cc2ccccc2)C1=O` (stereo not given) showed a growth inhibition of -13.2%.
With `CC(=O)OCC(OC(C)=O)C(OC(C)=O)C(/C=N/N(C(C)=O)S(=O)(=O)c1ccc(/C=C2\NC(=O)NC2=O)cc1)OC(C)=O` (stereo not given) the growth inhibition was -42.5%.
For `CC(C)NC(=O)OCc1c(COC(=O)NC(C)C)c(-c2ccccc2)n(C)c1-c1ccccc1`, the growth inhibition was 12.6%.
With `Cc1cccc(C(C)C)c1N1C(=O)C(=O)C(c2nc3ccccc3o2)C(=O)C1=O` the growth inhibition was -5.85%.
For `O=Cc1ccc(OC(=O)Nc2ccc([N+](=O)[O-])cc2)cc1`, the growth inhibition was 2.65%.
With `NNC(=O)C(c1ccccc1)c1ccccc1` the growth inhibition was 6.4%.
`C[Si](C)(C)OC1CC(=O)OC1n1cc(F)c(=O)[nH]c1=O` (stereo not given) gave a growth inhibition of 56.8%.
`S=c1[nH]nc2scnn12` gave a growth inhibition of -2.85%.
For `Cc1ccc(Cl)c(NC(=O)Nc2ccccc2Cl)c1`, the growth inhibition was -3.7%.
Compound `COc1ccc(Cl)c2c(=O)c3ccccc3[nH]c12` has a growth inhibition of -3.45%.
For `CC(C)Cc1c(C#N)c(C#N)c(N)n1Cc1ccccc1`, the growth inhibition was 3.05%.
`O=C(O)c1ccccc1C(=O)Nn1cnnc1` gave a growth inhibition of -7.55%.
`COc1ccc(N=C=Nc2ccc(OC)cc2)cc1` gave a growth inhibition of -1.45%.
Compound `CN1CCN(C(=S)N(C)C(=O)c2ccco2)CC1` has a growth inhibition of -37.8%.
For `CC1OC(O[C@H]2CC[C@]3(C)[C@H]4CC=C5[C@@H]6[C@@H](C)[C@H](C)CC[C@]6(C(=O)OC6OC(CO)C(O)C(O)C6O)CC[C@@]5(C(=O)O)[C@]4(C)CC[C@H]3C2(C)C)C(O)C(O)C1O` (stereo not given in full), the growth inhibition was -11.8%.
In the case of `CN(C)C(=S)Oc1ccc(-c2c(-c3ccccc3)oc3ccc4ccccc4c23)cc1`, the growth inhibition is reported as 28.2%.
In the case of `CC1=NN2C(c3ccc([N+](=O)[O-])cc3)=CSC2=NC(C)(C)C1`, the growth inhibition is reported as 20.6%.
For `O=C(O)CCc1[nH]c(I)nc1I`, the growth inhibition was 17.1%.
`Cc1ccccc1NS(=O)(=O)N1CCCCC1` gave a growth inhibition of -11.8%.
Compound `O=C(NC1c2ccccc2Oc2ccccc21)OCCI` has a growth inhibition of 36.1%.
With `OCC12c3ccccc3C3c4ccccc4C1C32` (stereo not given) the growth inhibition was 10.2%.
With `COc1ccc(/C=C2\N=C(c3ccc([N+](=O)[O-])cc3)OC2=O)cc1OC` the growth inhibition was -5.35%.
Compound `COc1cc(/C=N/NC(=O)c2ccccc2OC)ccc1O` has a growth inhibition of 41.4%.
`O=C(c1ccc(-c2ccccc2)cc1)C(O)c1ccc(-c2ccccc2)cc1` (stereo not given) gave a growth inhibition of 7.55%.
Work on `Nn1c(-c2cccc(Cl)c2)nc2ccccc2c1=O` yielded a growth inhibition of -18.6%.
For `CN(C)C(=S)Oc1c([N+](=O)[O-])cc([N+](=O)[O-])cc1C(C)(C)C`, the growth inhibition was 94% (active).
